# PubChem BioAssay (NCATS)
# Inconclusive results are not listed. A call without a number means that no potency is given here. Activity calls are given as the source filed them. The call rests on the fitted dose curve; in most records, active means well fitted curve in the direction sought with a large enough effect; inconclusive means small, poorly fitted or top-dose-only effect, or another doubt; inactive means no such curve, though single readings can be large; an effect the other way counts as inactive or inconclusive.
# Experiments:
# [1] = tested on: Zika virus NS2B-NS3 protease; assay: Primary screen GU AMC qHTS for Zika virus inhibitors (AID 1347154); further: nearly all actives have a fitted effect of over 70% in size
# Method in brief: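 Unlinked Zika NS2B hydrophilic domain/NS3 protease domain noncovalent complex (25 nM final) in 10 mM Tris-HCl pH 8.0, 0.01% Tween 20, with AMC peptide substrate. Fluorescence (ex 340, em 450 nm) change over 15 min, room temperature; percent inhibition fitted to 4-parameter Hill equation.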
# [2] = Counterscreen qHTS for small molecule stabilizers of the endoplasmic reticulum resident proteome: GLuc-NoTag assay (AID 1508627);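 further: SH-SY5Y cells given compound then 100 nM thapsigargin to empty ER calcium; series mostly up to about 76 µM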
# Method in brief: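 SH-SY5Y cells stably expressing constitutively secreted GLuc (no SERCaMP tag) were pre-incubated 5 h, treated with compound for 19 h, then 100 nM thapsigargin for 4 h at 37C; medium GLuc read by coelenterazine luminescence.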
# [3] = Cell Viability qHTS for small molecule stabilizers of the endoplasmic reticulum resident proteome (AID 1508629); conditions: cell viability counter-screen, 100 nM thapsigargin for final 4 h;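 further: potency means the concentration at half of the fitted maximal effect; compound exposure about 46 h in total before the viability read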
smiles,measurement,setting,value
CC(C)ON(C(C(=O)NO)C(C)C)S(=O)(=O)c1ccc(-c2ccccc2)cc1 (stereo not drawn),Potency,[1],inactive
same,Potency,[2],inactive
same,Potency,[3],12.6 µM (active)
